Measurements from ChEMBL document CHEMBL1201862, “PubChem BioAssay data set” (2004).
The campaign covered roughly 400,000 compounds. About 2,100 (0.53%) were called active. Not shown: some 14% with an inconclusive outcome. How the calls were made is not given here. The list comes from a sample in which actives are over-represented; it also holds similar structures and randomly drawn compounds.

Target: Ataxin-2 (Homo sapiens) (UniProt Q99700)
Assay: qHTS for Inhibitors of ATXN expression.
Format: functional

Chain of Ataxin-2 (Homo sapiens) (Q99700 whole entry): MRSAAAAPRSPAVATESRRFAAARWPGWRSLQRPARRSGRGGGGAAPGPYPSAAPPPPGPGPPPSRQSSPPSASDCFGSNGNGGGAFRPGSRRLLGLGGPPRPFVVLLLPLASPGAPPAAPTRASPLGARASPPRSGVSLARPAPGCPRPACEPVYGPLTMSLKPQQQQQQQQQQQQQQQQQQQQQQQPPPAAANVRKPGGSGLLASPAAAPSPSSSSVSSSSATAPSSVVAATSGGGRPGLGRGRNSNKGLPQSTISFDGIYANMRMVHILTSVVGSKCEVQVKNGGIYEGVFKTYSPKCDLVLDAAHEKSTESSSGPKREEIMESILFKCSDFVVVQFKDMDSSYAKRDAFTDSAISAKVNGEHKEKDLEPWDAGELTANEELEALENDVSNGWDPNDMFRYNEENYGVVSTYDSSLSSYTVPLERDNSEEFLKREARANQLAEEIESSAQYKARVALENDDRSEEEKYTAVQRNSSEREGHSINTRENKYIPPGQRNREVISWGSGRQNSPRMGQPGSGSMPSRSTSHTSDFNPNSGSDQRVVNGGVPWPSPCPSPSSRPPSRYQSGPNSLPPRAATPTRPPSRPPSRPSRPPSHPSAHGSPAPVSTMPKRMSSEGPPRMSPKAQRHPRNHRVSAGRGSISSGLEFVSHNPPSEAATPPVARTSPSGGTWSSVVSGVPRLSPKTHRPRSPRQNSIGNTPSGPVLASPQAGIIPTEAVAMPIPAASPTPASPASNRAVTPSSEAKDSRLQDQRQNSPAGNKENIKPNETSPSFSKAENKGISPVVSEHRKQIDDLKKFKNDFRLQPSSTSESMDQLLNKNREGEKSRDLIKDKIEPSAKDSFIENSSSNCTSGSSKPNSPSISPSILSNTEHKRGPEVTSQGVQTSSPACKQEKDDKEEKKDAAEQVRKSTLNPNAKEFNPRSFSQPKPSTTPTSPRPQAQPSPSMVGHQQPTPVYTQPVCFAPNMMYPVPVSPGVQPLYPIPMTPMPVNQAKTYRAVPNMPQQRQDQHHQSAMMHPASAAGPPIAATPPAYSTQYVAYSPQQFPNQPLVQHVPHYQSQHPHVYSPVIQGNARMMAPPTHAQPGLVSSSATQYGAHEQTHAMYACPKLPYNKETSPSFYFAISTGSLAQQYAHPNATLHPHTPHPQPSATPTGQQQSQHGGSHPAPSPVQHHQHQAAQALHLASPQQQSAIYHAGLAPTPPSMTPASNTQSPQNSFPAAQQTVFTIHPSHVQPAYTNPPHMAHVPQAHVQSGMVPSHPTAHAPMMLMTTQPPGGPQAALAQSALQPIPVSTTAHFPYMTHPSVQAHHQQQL

SMILES | Potency
COc1ccccc1/N=C/c1c(C)c(C#N)c2nc3ccccc3n2c1O | inactive
NC(=O)c1sc2nc(-c3ccccc3)c3c(c2c1N)CCCC3 | inactive
O=C(Nc1ccc(-c2csc(Nc3cccc(C(F)(F)F)c3)n2)cc1)c1cccc(C(F)(F)F)c1 | 20 µM (active)
O=C(Nc1cccc(S(=O)(=O)N2CCCCCC2)c1)c1ccc(O)nc1 | inactive
CCOc1ccc(/C=N/NC(=O)Cc2cccs2)cc1 | inactive
CCc1ccc(OCC(O)CN2CCC(CN3C(=O)c4cccc5cccc(c45)C3=O)CC2)cc1 (stereo unspecified) | 39.8 µM (active)
CCCCNc1c(-c2ccc(-c3ccc(C(C)=O)cc3)c(OC)c2)nc2cnccn12 | inactive
S=C1SCN(Cc2cccnc2)CN1Cc1cccnc1 | 13.4 µM (active)
CCc1nnc(NS(=O)(=O)c2ccc(Nc3ccc([N+](=O)[O-])c4nonc34)cc2)s1 | 17.8 µM (active)
O=C(NC1CC1)c1cc(-c2ccc(Br)cc2)nc2ccccc12 | inactive
COc1ccc(C2=NN(C(=O)COC(=O)c3ccc(S(C)(=O)=O)c([N+](=O)[O-])c3)C(c3ccco3)C2)cc1 (stereo unspecified) | 23.8 µM (active)
COc1ccc([C@H]2C[C@H](O)[C@@H](n3cc(COC(=O)c4ccccc4)nn3)CN2CC2CCCCC2)cc1 | 35.5 µM (active)
CCc1ccc(C2=CC(c3cccc(Br)c3)n3nnnc3N2)cc1 (stereo unspecified) | inactive
COc1ccc(OC)c(NC(=O)CSc2nc3nc(O)cc(O)c3s2)c1 | inactive
CCCCCCCN(C(=O)CCl)c1cccc(C)c1 | 14.1 µM (active)
Clc1ccccc1C1=CC(c2ccco2)n2ncnc2N1 (stereo unspecified) | inactive
O=C(N[C@@H](Cc1ccccc1)C(=O)OCc1ccccc1)c1ccco1 | inactive
CCOc1ccccc1Oc1c[nH]nc1-c1ccc(OCC(=O)NN)cc1O | inactive
COc1cc2c(cc1OC)CN(Cc1cc(=O)oc3c(C)c(C)ccc13)CC2 | inactive
Cc1c(C(=O)/C=C/N(C)C)nnn1-c1ccc(Cl)cc1C#N | inactive
COc1ccc(Cc2n[nH]c(=S)n(N)c2=O)cc1 | inactive
CC1CCCCC1NC(=O)COC(=O)c1c2c(nc3ccccc13)/C(=C/c1ccco1)CC2 (stereo unspecified) | inactive

SMILES | Potency
CCn1c(C(C)NC(C)=O)nc2ccccc21 (stereo unspecified) | inactive
CCCc1nnc(SCC(=O)Nc2cccc(Cl)c2Cl)o1 | inactive
Cc1ccc(CNC(=O)Cn2ncn3cccc3c2=O)cc1 | inactive
COc1ccc(C(C)=O)cc1CSc1nc2ccccc2c(=O)n1-c1ccccc1 | 35.5 µM (active)
C=CCn1cc(/C=C/c2cc[n+](C)cc2)c2ccccc21 | inactive
CCOC(=O)c1c(C)oc2c1c(C(c1ccccc1)N1CCOCC1)c(O)c1ccccc12 (stereo unspecified) | 39.8 µM (active)
COc1ccc(-c2ccc(CN3C(C)C(=O)N(Cc4cn(CCC5OCCO5)nn4)CCS3(=O)=O)cc2)cc1 (stereo unspecified) | 35.5 µM (active)
O=C(N/N=C/c1cccnc1)c1ccccc1OCc1ccc(Br)cc1 | inactive
Cc1cc(/C=C2/C(=N)N3C(c4ccccc4)=CSC3=NC2=O)c(C)n1-c1ccccc1 | inactive
CN(C)/C=C1\Oc2ccc3ccccc3c2C1=O | inactive
CC(C)CC1C(=O)N(Cc2cn(CCC3OCCO3)nn2)CCS(=O)(=O)N1Cc1ccc(-c2ccc(F)cc2)cc1 (stereo unspecified) | 35.5 µM (active)
CCOc1ccc(-c2csc(/C(C#N)=C\c3ccc(O)c([N+](=O)[O-])c3)n2)cc1 | 8.91 µM (active)
O=S(=O)(O)c1cccc2cccc(Nc3ccccc3)c12 | inactive
COc1ccc(Cl)cc1NC(=O)N1CCN(c2ccccc2OC)CC1 | inactive
CCN(CC)CCn1c(C)nc2c(sc3nc4c(cc32)COC(C)(C)C4)c1=O | inactive
O=c1c(-c2nc3ccccc3s2)cccn1Cc1ccccc1 | inactive
CC(C)(C)[C@H](N)C(=O)N[C@H]1CCC2C3CC=C4C[C@@H](O)CC[C@]4(C)C3CC[C@@]21C (stereo partly specified) | 37.7 µM (active)
Cn1c2nc(=O)[nH]c(=O)c-2cc2ccccc21 | inactive
CCOC(=O)c1cc2c(=O)n3ccccc3nc2n(Cc2ccco2)/c1=N/C(=O)c1cccnc1 | inactive
COc1ccc(NC(=O)CSc2nnc(C)n2C2CC2)cc1S(=O)(=O)N1CCOCC1 | inactive
CC(=O)c1ccc(F)c(-c2cc(C)cc3c2OC(CNC(=O)c2csc(C)n2)C3)c1 (stereo unspecified) | inactive
CCC(=O)NC(=S)Nc1ccc(S(=O)(=O)NC2CCCCC2)cc1 | inactive

SMILES | Potency
CCc1nnc(NC(=O)CSc2nc(C)c3c(c2C#N)CCCC3)s1 | inactive
O=C(Cc1ccccc1)Nc1cc([N+](=O)[O-])ccc1N1CCOCC1 | inactive
CN(/N=C/c1cc(Br)cc(Br)c1O)c1cccc(C(F)(F)F)n1 | inactive
O=C(O)c1cc2cccc(S(=O)(=O)N3CCCCC3)c2cc1O | inactive
CCOc1ccc(OCCOc2ccc(/C=C/C(=O)O)cc2OCC)cc1 | inactive
CCCC1=Nc2ncnn2C(c2cccs2)/C1=C(\O)OCC (stereo unspecified) | inactive
C=CCn1c(S)nnc1-c1ccc2ncccc2c1 | inactive
Cc1n[nH]c(C)c1N1C(=O)c2cccc3c(Br)ccc(c23)C1=O | inactive
Cn1cnc([N+](=O)[O-])c1S(=O)(=O)c1cccc(Cl)c1 | 8.91 µM (active)
Cc1cccc(COC[C@H](Cc2ccccc2)N2CCN(C(=O)c3cccc(Cl)c3)CCC2=O)c1 | 25.1 µM (active)
CCN(CC)CCCNc1oc(/C=C/c2ccccc2)nc1C#N | inactive
N#C/C(=C(/O)COC(=O)CCCNC(=O)c1ccc(Cl)cc1)c1nc2ccccc2[nH]1 | 25.1 µM (active)
CCOCCCNC(=O)c1c(N)n(-c2ccc3c(c2)OCO3)c2nc3ccccc3nc12 | inactive
Cc1nc2ccccc2n1/N=C/c1ccc([N+](=O)[O-])s1 | 23.8 µM (active)
Cc1occc1C(=O)N1CCC2(CCCN(Cc3ccc(F)c(F)c3)C2)C1 (stereo unspecified) | inactive
CCOC(=O)c1cc2c(=O)n3ccccc3nc2n(CCCOC)/c1=N\C(=O)c1ccncc1 | inactive
COC(=O)c1ccc(C(=O)N(CCN(C)C)c2nc3c(Cl)cccc3s2)cc1 | inactive
CC(C(=O)Nc1nc(-c2ccc(F)c(F)c2)cs1)N1C(=O)C2CC=CCC2C1=O (stereo unspecified) | inactive
Cn1c(=O)c2nc3ccc(NC(=O)C(F)(F)F)cc3nc2n(C)c1=O | inactive
Fc1ccc(C2=CC(c3ccc(Br)o3)n3ncnc3N2)cc1 (stereo unspecified) | inactive
COc1ccc(C)c2sc(N(CCCN(C)C)C(=O)c3ccc(S(=O)(=O)N4CCc5ccccc5C4)cc3)nc12 | 22.4 µM (active)
COc1ccc(-c2nc(NC(=O)c3ccc(OCC(=O)Nc4ccc(F)cc4)c(OC)c3)sc2C)cc1 | 11.2 µM (active)

SMILES | Potency
O=C(Nc1cccc(-c2cn3ccccc3n2)c1)c1cc2ccccc2oc1=O | 22.4 µM (active)
COC(=O)c1ccc(-c2sc3nc(N4CCOCC4)c4c(c3c2N)CC(C)(C)OC4)o1 | inactive
C=CCN1C(=O)[C@@H]2Cc3c([nH]c4ccccc34)C(c3cc(OC)c(OC)c(OC)c3)N2C1=S (stereo partly specified) | inactive
COCCCNC(=O)CN1C(=O)c2cccc3cccc1c23 | inactive
N#CC1=C(N)Oc2cc(O)c(Cl)cc2C1c1cccnc1 (stereo unspecified) | inactive
CN(C1=NS(=O)(=O)c2ccccc21)c1ccc(OC(=O)c2ccncc2)cc1 | inactive
OC[C@@H]1[C@@H](c2ccccc2)C(c2cccc(Cl)c2)=NN1c1ccccc1 | inactive
CCC(=O)Oc1ccc2c(c1)O/C(=C\c1ccco1)C2=O | inactive
CCOc1ccc2nc(N3C(=O)CNC3=S)sc2c1 | 39.8 µM (active)
O=c1oc2cc(O)ccc2c2ccccc12 | inactive
Nc1c2ccccc2nc2ccccc12 | inactive
O=c1nc2ccc(Cl)cn2c2ccc(S(=O)(=O)N3CCOCC3)cc12 | inactive
Cc1ccc(-c2nnn3c2nc(NCCc2ccc(S(N)(=O)=O)cc2)c2ccccc23)cc1 | inactive
CCOC(=O)c1cc2c(=O)n3ccccc3nc2n(CCOC)/c1=N/C(=O)c1c(-c2c(F)cccc2Cl)noc1C | inactive
C=CCc1cccc(/C=N/NC(=O)C(=O)Nc2ccc(C)cc2)c1O | inactive
CCOc1cc(/C=C2\C(=N)N3N=C(CC(=O)N4CCCCC4)SC3=NC2=O)ccc1O | inactive
CCOC(=O)C1C(C(=O)NN)C1C(=O)Nc1ccccc1 (stereo unspecified) | inactive
O=C(NCc1cccs1)C(Cc1ccccc1)n1cccc1 (stereo unspecified) | inactive
Brc1ccc(-c2nnc3sc(CNCc4ccc5c(c4)OCO5)cn23)cc1 | inactive
COc1ccc(/C=N/n2c(C)nc3sc(C)c(C)c3c2=O)cc1 | inactive
Cc1cc(Br)ccc1SCC(=O)OC/C(O)=C(\C#N)c1nc2ccccc2[nH]1 | 11.2 µM (active)
Cc1cccn2c(=O)c3cc(C#N)/c(=N\C(=O)c4cccnc4)n(CC4CCCO4)c3nc12 (stereo unspecified) | inactive

SMILES | Potency
Cc1cc(C)c2nc3nc(C)c(C)cc3c(N)c2c1 | inactive
CN(C(=O)CSc1nc2ccc(NC(=O)c3ccco3)cc2s1)c1ccccc1 | 39.8 µM (active)
COc1ccc(Nc2ccnc(Nc3ccc(OC)cc3)n2)cc1 | inactive
Cc1cccn2c(=O)c3cc(C(=O)NC(C)c4ccccc4)c(=N)n(CCCO)c3nc12 (stereo unspecified) | inactive
Oc1cnnc(Nc2ccc(Nc3ccccc3)cc2)n1 | inactive
Cc1cccc(-n2c(SCC(N)=O)nc3c(oc4ccccc43)c2=O)c1 | 20 µM (active)
CCn1c(=N)c(C(=O)NC2CCCC2)cc2c(=O)n3ccccc3nc21 | inactive
COC(=O)c1ccc(CSc2cc(C)c3cccc(C)c3n2)o1 | inactive
Cc1ccc2nc3c(cc(C(=O)NCCc4ccccc4)c(=N)n3CCCN3CCOCC3)c(=O)n2c1 | inactive
C=CCCCCCCCCC(=O)NNC1CC(=O)N(c2ccccc2)C1=O (stereo unspecified) | inactive
CCn1c(=N)c(C(=O)NCc2ccccc2)cc2c(=O)n3cccc(C)c3nc21 | inactive
N=c1c2c(ncn1Cc1ccco1)Oc1ccc3ccccc3c1C2c1ccccc1 (stereo unspecified) | 12.6 µM (active)
Cc1ccc(-n2ncc(C(=O)NCCN3CCc4ccccc4C3)c2C2CCN(C(=O)OC(C)(C)C)CC2)c(C)c1 | 20 µM (active)
Cc1cc(C(=O)N/N=C/c2cc(Br)ccc2OC(=O)c2ccccc2Cl)[nH]n1 | inactive
CSc1nc(O)c(C(c2ccc(C)cc2)c2c(O)nc(SC)nc2O)c(O)n1 | inactive
N#CC1=C(N)Oc2cc(N)ccc2C1c1ccccc1F (stereo unspecified) | inactive
COc1ccc([N+](=O)[O-])cc1C(=O)Nc1ccc(Cc2ccncc2)cc1 | inactive
CCCCC[C@@H](C)N1C[C@@H](COCc2ccccc2)Oc2cc(N3CC[C@H](N(C)C)C3)ccc2S1(=O)=O | 31.6 µM (active)
